In the library only some 1.4% were active in any assay of this set; here they are far more common.
HTR5A inv ag: inverse agonist of human HTR5A in OPRM1-OPRD1 counter-screen; P47898; hit rate 0.083% among 340,000; inhibition, % at 9.3 µM; HTR5A cell line, luminescence, inverse agonism; in the data active = inhibition mostly above about 23%, no sharp cut-off; inactive = mostly below about 18%;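 note: 0% = cells with DMSO and 100% = no-cell wells with DMSO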
Target sequence (P47898 whole entry, looked up): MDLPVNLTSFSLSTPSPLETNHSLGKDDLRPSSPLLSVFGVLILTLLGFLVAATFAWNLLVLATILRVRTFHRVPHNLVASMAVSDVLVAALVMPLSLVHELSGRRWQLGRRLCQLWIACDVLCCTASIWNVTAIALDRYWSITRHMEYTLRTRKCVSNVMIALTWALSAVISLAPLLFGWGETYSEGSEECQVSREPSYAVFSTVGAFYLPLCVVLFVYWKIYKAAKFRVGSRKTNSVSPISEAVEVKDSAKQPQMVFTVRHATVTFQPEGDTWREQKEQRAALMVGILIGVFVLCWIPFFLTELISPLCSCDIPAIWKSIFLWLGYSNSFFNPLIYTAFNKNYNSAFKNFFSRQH
OPRM1-OPRD1 inv: inverse agonists of human mu-delta opioid receptor heterodimerization; P35372+P41143; cell-based MOR-DOR heterodimer luminescence, inverse agonism; inhibition, % at 9.3 µM; hit rate 0.21% among 340,000; AID 504357; in the data active = inhibition above about 22%, passing the limit was not always enough;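 note: 0% = cells with DMSO and 100% = wells without cells with DMSO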
p-CIP stab down: compounds decreasing mouse p/CIP protein stability; Q05BA5; decrease of EGFP signal, % at 10 µM; F442A p/CIP-EGFP cells, EGFP fluorescence, 16 h; hit rate 0.01% among 290,000;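 active = EGFP signal decrease of at least 30% at 10 µM or well 3 SD below plate mean, unless failing retest; inactive = the rest, including hits failing retest or dose response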
beta cell repl: induces beta-cell replication in MIN6 cells | MIN6 cells proliferation, ATPlite luminescence, 48 h; cells starved in 0.2% serum; 100% = growth in 10% serum | proliferation, % at 10 µM | hit rate 0.29% among 330,000 | AID 2380;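 active = compounds whose signal lies at least 3.5 SD above the mean of all wells on their plate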;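 note: 0% = DMSO-treated cells in low-serum medium and 100% = 10% serum control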
HTR5A ag ctr: activates human HTR5A in OPRM1-OPRD1 agonist counter-screen; HTR5A agonist assay, luminescence, cell-based; activation, % at 9.3 µM; hit rate 0.61% among 340,000; in the data active = activation mostly above about 9.5%, no sharp cut-off; inactive = mostly below about 7.6%;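 note: 0% = cells with vehicle only and 100% = reference agonist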
MOR-DOR ag: agonists of human mu-delta opioid receptor heterodimerization; P35372+P41143; cells, OPRM1-OPRD1 heterodimerization, luminescence; activation, % at 9.3 µM; hit rate 0.3% among 340,000;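 note: 0% = vehicle-treated cells and 100% = reference agonist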
MOR-DOR ag conf: OPRM1-OPRD1 heterodimer agonism, confirmation; shares compounds with MOR-DOR ag; cells, MOR-DOR heterodimerization, luminescence complementation; activation, % at 9.3 µM; hit rate 45% among 830;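 note: 0% = vehicle-treated cells and 100% = reference agonist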
HTR5A ag ctr2: counter-screen for OPRM1-OPRD1 agonists: human HTR5A agonism; shares compounds with MOR-DOR ag; HTR5A agonist counterscreen, cell luminescence; activation, % at 9.3 µM; hit rate 8% among 830; AID 504905; in the data active = activation above about 17%;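 note: 0% = vehicle-treated cells and 100% = reference agonist response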
* hit, by the source's call; i = inactive; · = not tested or not shown. Cut-off read from the data, not from the text of the source, unless noted: active = activation above about 18%; inactive = the rest.

SMILES	HTR5A inv ag	OPRM1-OPRD1 inv	p-CIP stab down	beta cell repl	HTR5A ag ctr	MOR-DOR ag	MOR-DOR ag conf	HTR5A ag ctr2
C=CCc1cccc2cc(C(=O)N3CCOCC3)c(=O)oc12	-30.6	11.2	-6.2	1.0	8.1	-2.3	·	·
CN(C)C(CNC(=O)c1cccc(C(F)(F)F)c1)c1ccco1 (stereo unspecified)	18.3	-116.7	5.3	-4.8	-1.4	18.4*	45.0*	0.1
C=CCn1c(SCC(=O)N(C)CC(=O)Nc2ccc(C)cc2)nnc1-c1ccncc1	-20.1	17.0	·	1.6	4.9	-3.3	·	·
Cc1ccccc1NC(=S)NCC(c1cccnc1)N(C)C (stereo unspecified)	0.2	i	11.0	0.0	-0.1	215.6*	211.5*	0.9
OC(CNC1CCCc2ccccc21)COc1c(Cl)cccc1Cl (stereo unspecified)	0.7	-142.2	0.7	-4.4	-0.2	19.7*	4.3	15.6
COc1ccc(NC(=O)CCOc2ccccc2)cc1	-1.0	5.8	-5.2	-1.5	0.3	-1.0	·	·
Cc1ccc(NC(=O)COC(=O)C2=NNC(=O)CC2)c(Br)c1	-7.3	14.8	·	-2.6	6.6	-3.8	·	·
C=CCn1c(O)c(C2=c3ccccc3=NC2=O)sc1=Nc1ccc(O)cc1	21.5	-194.9	12.1	-6.3	-7.7	37.8*	15.4	3.1
CCC(=O)OCC(=O)N=c1sccn1Cc1ccc(C)cc1	-27.2	10.4	-14.9	-0.9	-2.9	-1.5	·	·
CCOC(=O)C1=C(C(=O)OCC)N(CC)CCC1=O	6.2	2.9	·	·	-1.7	-0.6	·	·
COc1ccccc1C(=O)Nc1ccc2c(C)cc(=O)oc2c1	-8.3	-18.7	0.1	-2.1	2.3	4.0	·	·
COc1ccc(C(CNC(=O)c2cc(SC)ccc2Cl)N(C)C)cc1 (stereo unspecified)	-17.9	i	2.2	-1.1	6.0	104.5*	3.5	1.2
COc1ccc(C2C(C#N)=C(N)OC3=C2C(=O)CC(C)(C)C3)cc1Cn1nc(C)c([N+](=O)[O-])c1C (stereo unspecified)	16.7	5.2	5.9	-2.5	-1.9	-0.8	·	·
N/C(=N\OC(=O)/C=C/c1ccccc1Cl)c1ccccn1	3.5	-2.8	-0.9	-2.8	0.3	0.6	·	·
O=C1SCCN1N=Cc1ccc([N+](=O)[O-])o1	-1.4	-12.9	·	·	0.4	2.6	·	·
O=C(N/C(=C/c1ccc(F)cc1)C(=O)N1CCCC1)c1ccccc1	-7.9	17.3	-6.6	-0.4	3.0	-3.2	·	·
CN(C)C(CNC(=O)CSC(=S)N1CCCC1)c1ccccc1 (stereo unspecified)	-5.3	i	·	6.4	1.4	195.0*	183.4*	-3.6
NC(=O)C1C(=O)c2ccccc2C1(C[N+](=O)[O-])c1ccccc1 (stereo unspecified)	7.1	6.8	·	·	-2.0	-1.3	·	·
O=C(Nc1ccc(Nc2ccccc2)cc1)c1c(Cl)cccc1Cl	27.6	-0.5	·	-4.8	-1.6	0.1	·	·
Cc1ccc(C)c(NC(=S)NCC(c2ccccc2)N(C)C)c1 (stereo unspecified)	-5.8	i	10.7	-2.3	2.1	264.6*	360.5*	-1.7
CC[C@H](C)[C@H]1CNC(=O)C(=O)N1CC1CCN(CCc2ccccc2)CC1	-5.8	13.5	·	·	1.7	-2.9	·	·
CN(C)C(CNC(=O)C1CC(=O)N(Cc2ccccc2)C1)c1ccccc1 (stereo unspecified)	4.9	-250.1	·	0.7	-5.0	46.4*	59.1*	3.2
COC(=O)NCC(c1ccc2c(c1)OCO2)N1CCN(c2ccc(OC)cc2)CC1 (stereo unspecified)	-2.8	-422.0	5.2	-0.2	3.6	78.7*	-0.1	-4.0
O=C(COC(=O)/C=C/c1ccco1)NCCN1C(=O)CSC1=O	-8.6	8.3	·	·	3.2	-1.6	·	·
CCN(CC)Cc1cc(Nc2c3ccccc3nc3c4ccccc4n(C)c23)cc(CN(CC)CC)c1O	-6.6	i	·	·	1.7	144.0*	148.6*	-2.5
SMILES	HTR5A inv ag	OPRM1-OPRD1 inv	p-CIP stab down	beta cell repl	HTR5A ag ctr	MOR-DOR ag	MOR-DOR ag conf	HTR5A ag ctr2
COc1ccc(NC(=O)c2cc3ccccc3o2)cc1S(=O)(=O)N1CCCCC1	-15.4	-105.7	·	2.8	4.0	21.1*	1.9	0.5
Cc1ccc(-c2nn(-c3cccc(F)c3)cc2CN2CCN(c3ccccn3)CC2)o1	24.2	-194.5	-0.9	-5.4	6.0	37.3*	-5.2	0.7
CN(C)C(CNC(C(=O)Nc1ccc(F)cc1)c1ccccc1)c1ccccc1 (stereo unspecified)	-7.7	i	-7.7	-2.2	2.6	230.0*	-0.2	2.7
COc1ccc(NC(=O)CCn2cccc2)c(OC)c1	0.5	12.1	-9.1	-2.5	0.1	-2.3	·	·
Cc1cc(NC(=O)CSc2ccc(-c3nc4cc(C)c(C)cc4[nH]3)cn2)no1	-11.6	-105.9	-8.6	-6.6	3.6	19.9*	0.6	12.1
Cc1sc(NC(=O)CSc2nnc3scc(-c4ccccc4)n23)c(C#N)c1C	-26.9	-105.4	0.8	-2.9	2.7	19.5*	0.3	2.8
COC1CCCN(Cc2nc(Cc3ccccc3F)no2)C1 (stereo unspecified)	8.5	4.1	-4.0	-3.9	-3.0	-0.8	·	·
CCN(CC)CCCN(C(=O)c1cccs1)c1nc(-c2ccc(OC)cc2)cs1	21.2	-266.3	-5.9	-5.2	3.3	51.3*	0.6	27.3*
Cc1cc(/C=C2\SC(=S)N(C)C2=O)c(C)n1-c1ccc(O)cc1	0.3	-270.8	-13.4	-6.5	6.7	51.9*	33.1*	-1.5
Cc1oc2c(C)c(O)ccc2c(=O)c1-c1cnn(-c2ccccc2)c1	-30.8	-80.4	2.4	-4.0	11.2	18.5*	17.0	-1.0
O=C(CC12CC3CC(CC(C3)C1)C2)N1CCOCC1	-9.7	-3.2	7.9	-1.1	-3.9	0.8	·	·
O=C(c1cc(Br)ccc1O)N1CCN(S(=O)(=O)Cc2ccccc2)CC1	2.9	7.1	·	-0.6	-1.2	-1.7	·	·
Cc1c(Cl)cccc1NC(=S)NCC(C)C	-0.9	-2.5	-9.7	-2.1	0.3	0.3	·	·
CCOC(=O)c1c2c(n(Cc3ccccc3)c1C)C(=O)C(=O)c1ccccc1-2	-32.3	-85.2	·	·	8.4	19.5*	16.0	-0.2

High-throughput results as filed in PubChem.
